High-throughput results as filed in PubChem BioAssay.
Hits are enriched below; roughly 2.6% of the tested compounds scored in any of these assays.
p53 reactivation = re-activators of mutant p53; Potency, µM (highest dose often 92.2 µM), inactives show at the highest dose activity change, positive = activation, most hits filed as activators; hit rate 0.063% among 320,000; H1299 p53-A138V BP100-luciferase reporter, luminescence, 24 h; active = well fitted activation curve with a large enough effect; inconclusive = small, poorly fitted or top-dose-only effect; inactive = no such curve, though single readings can be large or run the other way; also: potency is read from the fitted curve at half-maximal effect; % of control where 0% means no effect; nearly all actives have a fitted effect of over 45% in size
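H1299 (p53-null), stable ts p53-A138V + BP100-Luc; 1000 cells/well, Opti-MEM/10% FBS; cpd 4 pt, 1:5; 24 h, 37 deg C, 5% CO2; detection reagent 10 min RT; luminescence.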
ClpP mod = qHTS Assay for Activators of ClpP; Potency, µM (highest dose often 57.5 µM), for the others: at the highest dose activity change, negative = active; AID 651965, 2013; ATP-dependent Clp protease proteolytic subunit (Bacillus subtilis (strain 168)), P80244; hit rate 1.9% among 340,000; purified B. subtilis ClpP, FRET peptide cleavage, 20 min; active = well fitted falling curve with a large enough effect; inconclusive = small, poorly fitted or top-dose-only effect; inactive = no such curve, though single readings can be large or run the other way; also: potency is read from the fitted curve at half-maximal effect; the source files actives as falling curves though it sought activators and does not explain the sign; nearly all actives have a fitted effect of over 65% in size
Target sequence (P80244 whole entry, looked up): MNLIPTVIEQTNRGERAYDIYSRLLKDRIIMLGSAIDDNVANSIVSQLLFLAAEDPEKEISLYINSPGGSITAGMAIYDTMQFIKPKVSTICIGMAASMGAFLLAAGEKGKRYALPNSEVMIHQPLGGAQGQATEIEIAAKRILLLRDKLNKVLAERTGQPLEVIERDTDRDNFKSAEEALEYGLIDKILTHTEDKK
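Buffer: 100 mM Tris/HCl pH8, 100 mM KCl, 0.05% low protease BSA, 2.5% glycerol, 0.01% Tween-20. ClpP 10 microg/mL final; 20 min RT; delta FRET normalized to ADEP and DMSO controls.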
KCNH2 3.1 block = KCNH2 3.1 (human) potassium channel inhibition. hit rate 0.95% among 340,000. U2OS KCNH2 3.1, thallium flux FluxOr; stronger effect = lower value. AID 720553. activity change, % (tested at about 1.8 µM);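 active = maximum activity change below -70%; inconclusive = maximum activity change from -70% to -50%; inactive = maximum activity change above -50%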;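 also: thallium influx rate constant from kinetic fluorescence after stimulation buffer; % is scaled to controls: 0 for no effect and ±100 for the full control effect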
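U2OS cells transduced with KCNH2 3.1 mutant virus (1.77 x 10^8 /mL, 4 h), plated overnight at 37 C, loaded 45 min with FluxOr dye plus Red40 quencher. Thallium flux rate constant from kinetic reads after stimulation buffer, normalised to controls.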
hERG WT inh = KCNH2 (human, wildtype) channel inhibition; Q12809; U2OS, BacMam KCNH2, thallium flux FluxOr; stronger effect = lower value; activity change, % at 1.84 µM; hit rate 0.37% among 340,000;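 active = maximum activity change below -70%; inconclusive = maximum activity change between -70% and -50%; inactive = maximum activity change above -50%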; also: % is scaled to controls: 0 for no effect and ±100 for the full control effect
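U2OS cells were transduced with wild-type KCNH2 virus (2.03 x 10^8 / mL) for 4 h at room temperature, then cultured overnight at 37 C. Thallium flux was read with FluxOr dye. Rate constants were normalized to DMSO controls.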
TRPV1 ag = activates the human vanilloid receptor TRPV1; activation, % at 8.33 µM; TRPV1-expressing cells, Fluo-8 calcium influx, agonist mode; Q8NER1; hit rate 0.19% among 320,000; AID 540275; in the data active = activation above about 80%; inconclusive = between about 30% and that limit; also: 0% is about no effect
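Fluo-8 calcium influx in TRPV1-expressing cells, kinetic read (ex 480/em 520 nm). Compound added and read 3 min for agonist activity, followed by capsaicin at EC20 final and 2 min further read for enhancement.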
TRPV1 PAM = potentiators of human vanilloid receptor 1 (TRPV1); Q8NER1; TRPV1-expressing cells, Fluo-8 calcium influx, capsaicin EC20 potentiation; potentiation, % at 8.33 µM; hit rate 0.02% among 320,000; AID 540277; in the data active = potentiation above about 80%; inconclusive = between about 30% and that limit; also: 0% is about no effect
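Cells expressing TRPV1 were dye-loaded with Fluo-8 and read kinetically: 10 s baseline, 3 min after compound (agonist portion), then 2 min after EC20 capsaicin (allosteric enhancer portion). Calcium-bound dye fluorescence at 480/520 nm.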
* marks the source's active call; other numbers are inactive results; ? = inconclusive; / = no result shown.

SMILES	p53 reactivation	ClpP mod	KCNH2 3.1 block	hERG WT inh	TRPV1 ag	TRPV1 PAM
Cc1nc2nc(NCc3cccs3)nn2c(C)c1Cl	11.3%	12.6µM*	-3.6	-4.1	-1.7	1.5
CC(=O)c1ccc(N2CCN(S(=O)(=O)c3ccc(-c4coc(C)n4)cc3)CC2)cc1	/	-16.2%	/	/	/	/
Cc1cccn2c(=O)nc(SCC(=O)N3CC(C)OC(C)C3)nc12 (configuration not stated)	-3.2%	31.6µM*	-3.7	-12.7	-4.6	10.4
O=C(NNc1cccc(Cl)n1)c1cccnc1Cl	-7.9%	-0.5%	-3.1	/	-6.5	1.8
Cc1cc(C)n(-c2nc3ccccc3nc2N2CCN(c3cccc(C(F)(F)F)c3)CC2)n1	/	-2.1%	/	/	/	/
COc1ccc(C(=O)c2c(C(F)(F)F)oc3c2C(=O)c2ccccc2C3=O)cc1	-22.5%	3.16µM*	3.0	-1.8	5.6	-6.4
O=c1c(Cc2c(F)cccc2Cl)c(O)ccn1CC1CCCO1 (configuration not stated)	-3.0%	/	-5.9	-7.5	-0.8	?
Cc1ccc(S(=O)(=O)NCc2ccccc2)cc1C(=O)N(C)Cc1ccccc1F	0.2%	15.8µM*	9.3	-9.2	11.5	-7.6
CC(Cc1ccc(Cl)cc1)N1CCC(n2nccc2NC(=O)C2CCCC2)CC1 (configuration not stated)	2.1%	-1.8%	-100.7*	-20.8	0.4	-6.1
Cc1ccc(S(=O)(=O)N2CCOCC2)cc1C(=O)NCc1ccco1	?	0.1%	9.1	-8.1	4.8	-12.0
CCOC(=O)c1ccc2[nH]c3c(c2c1)CCCCC3=O	15.8%	-26.7%	-167.1*	26.9	7.5	-8.0
CC(C)C(=O)Nc1ccc2nc(SCC(=O)N3CCc4ccccc43)sc2c1	/	-5.8%	/	/	/	/
CCOC(=O)C1(CCOc2ccccc2)CCN(Cc2ccc(C)o2)CC1	7.0%	/	-9.6	12.4	12.2	-18.2
Cc1ccc(CNC(=O)c2ccc3c(c2)CCN3S(=O)(=O)c2ccc(Br)cc2)cc1	/	-0.5%	/	/	/	/
COC(=O)[C@H](C)NS(=O)(=O)C1CC1	/	0.2%	/	/	/	/
Cc1ccc(S(=O)(=O)c2nnn3c2nc(NCc2cccs2)c2sccc23)cc1C	/	-14.4%	/	/	/	/
Cc1cc(NC(=O)CSc2nc3c([nH]c4ccccc43)c(=O)n2-c2cccc(C(F)(F)F)c2)no1	12.9%	28.2µM*	-20.0	-2.9	-0.4	26.6
CC1(c2ccc3ccccc3c2)CCC(=O)O1 (configuration not stated)	/	-2.2%	6.7	-104.5*	/	/
Cc1c(O)ccc2c1OC(C)(C)CC2	/	-7.8%	/	/	/	/
Cc1cc(-c2ccc(C)c(S(=O)(=O)Nc3cccc(C)n3)c2)on1	/	31.6µM*	/	/	/	/
O=C(NCCN1CCOCC1)c1c[nH]c2ccc(S(=O)(=O)N3CCOCC3)cc2c1=O	2.7%	31.6µM*	12.6	-17.5	1.3	5.4
Cc1ccccc1Cn1c(SCc2ccc(C(=O)NC3CCCCC3)cc2)nc2ccncc21	/	-7.9%	/	/	/	/
COc1ccc(CCN(C)Cc2ccc(OCc3ccccc3)c(OC)c2)cc1OC	-0.4%	0.0%	-79.5*	14.0	1.7	5.7
Cc1ccc2[nH]c(=O)c(CN(CCc3ccccc3)C(=O)N3CCOCC3)cc2c1	1.2%	14.1µM*	-5.3	-3.0	1.6	8.2
O=C(C[n+]1cccc(Br)c1)c1cccc([N+](=O)[O-])c1	/	-0.5%	/	/	/	/
SMILES	p53 reactivation	ClpP mod	KCNH2 3.1 block	hERG WT inh	TRPV1 ag	TRPV1 PAM
CS(=O)(=O)c1ccc(NC(=O)COc2ccccc2C(=O)Nc2ccccc2)cc1	/	0.8%	/	/	/	/
Cc1ccc(C2OC34CCCCCC3C(C#N)(C(=N)O4)C2(C#N)C#N)cc1 (configuration not stated)	-7.0%	1.2%	1.0	-3.4	2.3	3.2
CC(=O)c1ccc(OCC(=O)OCC(=O)c2ccc(S(=O)(=O)N3CCCCC3)cc2)cc1	/	-0.7%	-5.1	4.3	/	/
CCOC(=O)C1(Cc2cccc(OC)c2)CCN(CCO)CC1	-2.5%	/	3.6	-4.2	0.5	-11.5
CC12CCC(=O)N1c1c(sc3nc(N4CCOCC4)c4c(c13)CCCC4)C(=O)N2 (configuration not stated)	-4.3%	25.1µM*	-4.5	-5.0	7.4	-10.9
O=C(c1ccc(Cl)cc1)N1CCN(c2ccnc3cc(Cl)ccc23)CC1	-8.3%	/	-87.4*	-9.9	?	-15.5
Fc1ccccc1/C=N/Nc1ncnc2ccccc12	29.1%	/	11.1	12.3	?	-6.4
Cc1ccccc1C(=O)Nc1cccc(-c2nnc(SCC(=O)NCc3ccco3)n2C)c1	/	1.0%	/	/	/	/
O=C1c2cccc3cccc(c23)C(=O)N1OS(=O)(=O)c1ccc(Br)cc1	0.8%	/	-35.4	0.8	0.5	19.2
COc1ccc(S(=O)(=O)N2CCN(C)CC2)cc1Br	1.7%	-1.4%	-2.8	0.2	-1.5	1.3
CCCN(Cc1ccccc1)C(=S)Nc1ccc(OC(F)F)cc1	-7.3%	10µM*	5.0	-0.9	-1.6	-5.3
Cc1cccc(/C=N/n2c(-c3cc(-c4ccccc4)n[nH]3)n[nH]c2=S)c1	1.5%	25.1µM*	-6.4	1.8	-2.7	18.3
COC(=O)C[C@@H]1CC[C@H](NC(=O)Nc2ccc(F)cc2)[C@@H](CO)O1	/	-0.9%	/	/	/	/
COc1cc(/C=N/NC(=O)C2CCN(CC(O)COCc3ccccc3)CC2)cc(OC)c1OC (configuration not stated)	2.6%	?	-28.6	-31.5	0.4	-1.9
O=c1c(-c2ccc3c(c2)OCCO3)coc2cc(OC3OC(CO)C(O)C(O)C3O)ccc12 (configuration not stated)	/	/	-6.4	1.8	-4.8	12.9
Cc1cccc(C)c1NC(=O)C(C1CC1)n1c(-c2ccc(-c3ccccc3)cc2)nc2ccccc21 (configuration not stated)	/	4.3%	/	/	/	/
COc1ccc(CCN(C)c2ncnc3sccc23)cc1OC	-3.0%	-0.2%	3.8	-84.3*	1.1	0.4
CC(C)(CC(=O)OCC(=O)Nc1ccc(F)c(Cl)c1)CC1=NS(=O)(=O)c2ccccc2N1	/	0.9%	/	/	/	/
COc1ccc(C(=O)CNc2cccc(F)c2)cc1	?	/	-90.9*	1.9	2.8	8.3
COc1cc(OC)c(OC)cc1/C=C/c1ccc2ccccc2[n+]1C	/	1.1%	/	/	/	/
O=C(N/N=C/c1ccccn1)c1cc(C2CC2)[nH]n1	4.3%	/	-91.7*	14.6	0.4	9.3
CCCc1c(CC)c(=N)c2ccccc2n1C	-3.5%	28.2µM*	13.4	2.6	1.7	1.6
